# The panel holds about 83,000 compounds, 20% with a hit somewhere; the sample as a whole holds those more often.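 Single-concentration screen, 48 h exposure, 96-well plates. Endpoint: percent growth. Below 10 = active.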 Unmarked numbers belong to inactive results. Activity calls are given as the source filed them.
# System: HL-60(TB) leukemia
# Assay: NCI-60 one-dose screen, 48 h (100 = growth as untreated, 0 = no growth, -100 = all killed)
# Conditions: 10 µM unless noted
row,Structure (SMILES),growth
1,CS(=O)(=O)c1nccc(-c2c(-c3ccc(OCCc4ccccc4)cc3)nc3sccn23)n1,89.5%
2,COc1ccc(/C(=N/O)c2cc(OC)c(OC)c(OC)c2)c(OC)c1N,-24.6% (active)
3,CN1CCN(c2nc(C3=C(c4c[nH]c5ccccc45)C(=O)NC3=O)c3ccccc3n2)CC1,30.7%
4,CC1(C)NCCC[C@]2(C)[C@H]3CC[C@H]4[C@H]5[C@H](C(=O)/C=C/c6cccnc6)CCC[C@]5(CO)CC[C@@]4(C)[C@]3(C)CC[C@@H]12,23.9%
5,N#Cc1ccc(NC(=O)Nc2ccc(Cc3ccc(NC(=O)Nc4ccc(C#N)cc4)cc3)cc2)cc1,22.4%
6,CCCCCC(=O)OCc1ccccc1,89.4%
7,CCCNNC(=O)/C=C/c1ccc(CNCCc2c(C)[nH]c3ccccc23)cc1,33.3% [2.5 µM]
8,COc1cnc2c(c1)C(=O)c1c-2n(CCCn2ccnc2)c(=O)c2cc(F)ccc12,-44.5% (active)
9,CN1CCN(CCNC(=O)c2cccc(CN3c4cccc5c4C(=Cc4cccnc43)N(C)C5=O)c2)CC1,-6.25% (active)
10,COC(=O)Nc1cccc(Cl)c1OC,103%
11,COc1cccc2c1n([O-])c1cccc(OC)c1[n+]2=O,10.3%
12,O=C1Nc2ccccc2C12Nc1cc(Cl)ccc1S2 (centres undefined),71.6%
13,O=C(CNc1nc(-c2ccc(Cl)cc2)cs1)Nc1ccc(-c2nc3ccccc3s2)cc1,99.3%
14,Cc1cc(C)nc(SC2=C(Nc3ccc(O)cc3)C(=O)N(Cc3ccccc3)C2=O)n1,60.6% [40 µM]
15,COC(=O)[C@]12CC[C@@H](C)[C@H](C)[C@@H]1C1=CC[C@@H]3[C@@]4(C)C[C@@H](OC(C)=O)[C@H](O)[C@@](C)(COC(C)=O)[C@@H]4[C@H](O)C[C@@]3(C)[C@]1(C)CC2,-41.6% (active)
16,CCOC(=O)Cc1csc2nc(-c3ccccc3)nn12,53%
17,CCc1ccccc1NC(=O)c1sc2nc3c(cc2c1N)CCCC3,2.66% (active)

row,Structure (SMILES),growth
1,C=CCn1c(C)nc2ccc(Nc3nc(Nc4ccc(F)cc4)nc4ccccc34)cc21,51.6%
2,CCCCN(CCCC)Cc1c(C)[nH]c2cc(OC)ccc2c1=O,94.1%
3,c1ccc2[nH]c(-c3cc(-c4ccc5c(c4)OCO5)n[nH]3)nc2c1,13.3%
4,CO[C@H]1C[C@@H]2CC[C@@H](C)[C@@](O)(O2)C(=O)C(=O)N2CCCC[C@H]2C(=O)O[C@H]([C@H](C)C[C@@H]2CC[C@@H](OP(C)(C)=O)[C@H](OC)C2)CC(=O)[C@H](C)/C=C(\C)[C@@H](O)[C@@H](OC)C(=O)[C@H](C)C[C@H](C)\C=C/C=C/C=C/1C,76.4%
5,O=C1/C(=C\c2ccc(Cl)cc2)CN(C(=S)Nc2ccccc2)C/C1=C\c1ccc(Cl)cc1,-15.4% (active)
6,COc1ccc(-c2nc(SCC(C)C)nc(Nc3ccc([N+](=O)[O-])cc3)c2C#N)cc1,90.5%
7,N#Cc1ccc(NC(=O)c2sc3nc4c(cc3c2N)C(=O)CCC4)cc1,81%
8,COc1ccc(C2=NN3C(C2)c2cc(Br)ccc2OC3c2ccncc2)cc1 (centres undefined),93.5%
9,Cc1ccccc1-n1c(C)nc2cc(NC(=O)c3ccc(Cl)cc3)ccc2c1=O,64.5%
10,N#CN1CC[C@H](C(=O)Nc2cc3cc(C(N)=O)ccc3cn2)C1,-37.1% (active)
11,Cc1cc(Cl)nc(N(CCCNc2ccnc3cc(Cl)ccc23)Cc2ccco2)n1,-35.9% (active)
12,COCC(=O)NNc1[nH]c(-c2ccc(OC)cc2)cc1C#N,6.53% (active)
13,NS(=O)(=O)c1ccc(-n2ncc3c(NC4CCCCC4)ncnc32)cc1,70.7%
14,CC(=O)O[C@]1(C)C[C@H](O)[C@]2(O)C=CO[C@H](O[C@@H]3O[C@H](CO)[C@@H](O)[C@H](O)[C@H]3O)[C@@H]21,92.5%
15,Cc1ccc(S(=O)(=O)n2cc(C3C(Cl)C(=O)N3c3ccc(N4CCOCC4=O)cc3)c3ccccc32)cc1 (centres undefined),22.1%
16,CC/C(=C\c1ccc(N(C)C)cc1)c1nc2ccccc2c(=O)[nH]1,179%
17,NS(=O)(=O)c1ccc(CCN2C(=O)/C(=C\c3ccc(Cl)cc3)C=C2c2ccc(Oc3ccccc3)cc2)cc1,83.7%
